Experimental data published in PubChem BioAssay (NCI).
This is part of a sample that, as a whole, favours compounds with a hit. Of some 83,000 tested, about 20% had one in any assay.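 Plates (96-well) were seeded with cells, treated with compound at one concentration, and incubated for 48 hours before percent growth was determined.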 Activity calls are given as the source filed them. The calls were made as follows: active = growth percent below 10; inactive = the rest.

Each compound was assayed on MDA-MB-468 breast (assay: NCI-60 one-dose screen, 48 h (100 = growth as untreated, 0 = no growth, -100 = all killed)). Details: 10 µM unless noted.
With `COc1ccc(C(=O)/C=C/c2c[n+](=O)c3ccc(F)cc3n2[O-])cc1` the growth was 101% (inactive).
In the case of `COc1cccc(-c2nnc(COc3ccc(-c4nc5ccccc5[nH]4)cc3OC)o2)c1`, the growth was 84.6% (inactive).
With `CC1C(/C=N/Nc2ccccc2)C(C#N)(C#N)C1(C#N)C#N` (stereo not given) the growth was 91.3% (inactive).
For `C=CCCCCCCCCC(=O)[O][Sn]([CH2]CCC)([CH2]CCC)[CH2]CCC`, the growth was -85.6% (active).
With `c1ccc(-c2ccc(-c3ccccc3)[nH]2)cc1` the growth was 70.1% (inactive).
With `O=C1CCC(=O)N1Cc1ccccc1` the growth was 88.2% (inactive).
`CCOC(OCC)C(=O)c1ccccc1` was tested, and the growth was 102% (inactive).
For `COc1ccc(Nc2nc(Nc3cc(C)[nH]n3)c3cc(OC)c(OC)cc3n2)cc1`, the growth was -69.9% [20 µM] (active).
In the case of `COc1cccc(/C=N\Nc2ccc([N+](=O)[O-])cn2)c1O`, the growth was 26.4% (inactive).
With `CC(C)(C)c1ccc(O)c(Br)c1` the growth was 70.2% (inactive).
`C=C(C)C1CC(O)C2(C)CCCC3C2C1CC(C)C3(C)CC/C(C)=C/C(O)C1CCC(=O)c2c(OC)cc(OC)cc21` (stereo not given) was tested, and the growth was 0.0686% (active).
`Clc1ccc(/C=N\N=C\c2ccc(Cl)c(Cl)c2)cc1Cl` was tested, and the growth was 78.5% (inactive).
With `O=C(CSc1nnc(-c2ccc(NC(=O)c3cccnc3)cc2)o1)N[C@@H](Cc1ccc(O)cc1)C(=O)O` the growth was 110% (inactive).
With `C=C1C(=O)O[C@H]2[C@H]1CC/C(Cn1cc(-c3cc(C(F)(F)F)cc(C(F)(F)F)c3)nn1)=C\CC[C@@]1(C)O[C@@H]21` the growth was -56.7% (active).
In the case of `CC(C)(O)C#CC#CC(C)(C)O`, the growth was 97.7% (inactive).
